GLP1R ag = activates the human GLP-1 receptor; Potency, µM (top dose mostly 45.6 µM), for the others: at the top dose activation, usual class: activators; HEK293 GLP-1R CRE-luciferase, luminescence, 4-6 h; cells express a hypersensitive GLP-1R form; 0.007% of 380,000 active; P43220; note: potency is the fitted concentration of half-maximal effect; % of control where 0% means no effect
Target sequence (P43220 whole entry, looked up): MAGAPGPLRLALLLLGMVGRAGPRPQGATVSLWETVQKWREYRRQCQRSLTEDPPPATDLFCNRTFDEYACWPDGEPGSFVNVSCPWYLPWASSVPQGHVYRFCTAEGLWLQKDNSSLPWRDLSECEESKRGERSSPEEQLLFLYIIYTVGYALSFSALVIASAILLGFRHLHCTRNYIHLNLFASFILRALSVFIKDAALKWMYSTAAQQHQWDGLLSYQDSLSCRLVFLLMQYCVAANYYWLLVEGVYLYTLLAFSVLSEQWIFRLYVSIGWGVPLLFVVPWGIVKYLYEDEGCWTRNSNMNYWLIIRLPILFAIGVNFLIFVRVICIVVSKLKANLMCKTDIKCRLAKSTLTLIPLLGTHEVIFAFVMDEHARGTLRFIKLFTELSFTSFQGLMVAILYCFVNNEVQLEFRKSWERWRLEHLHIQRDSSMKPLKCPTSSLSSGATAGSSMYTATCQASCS
GLS inhibitor = inhibitors of human glutaminase (GLS). O94925. GLS enzymatic activity, qHTS titration. Potency, µM (titrated, usually from 45.5 µM), for inactives: top-dose activity change, negative = inhibition, usual class: inhibitors. 0.21% of 410,000 active. AID 624170; note: potency is the fitted concentration of half-maximal effect; % is set by controls: 0 for no effect and ±100 for the full control effect
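hKGA in 45 mM KH2PO4 pH 8.2, 0.02% Tween-20 with pin-transferred compounds; 1 mM L-glutamine (stock) plus glutamate oxidase/HRP/Amplex Red coupling added. Fluorescence read initially and after 30 min at RT.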
GLP1R cytotox = cytotoxicity in counter-screen for GLP-1R inverse agonists; HEK293 cAMP-luciferase reporter cells, luminescence, 24 h; Potency, µM (highest dose often 38.3 µM), for inactives: at the highest dose activity change, negative = inhibition, hits mostly inhibitors; 0.13% of 410,000 active; AID 624418;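 note: loss of luciferase light is scored as toxicity; potency is the fitted concentration of half-maximal effect; % is set by controls: 0 for no effect and ±100 for the full control effect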
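Seeding density was 200 cells/uL; after overnight-length (12 h) culture, 23 nL compounds went on for 24 h at 37 °C. Readout used a luciferase detection reagent, luminescence taken after 12 min at room temperature.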
GLP1R inv ag = inverse agonists of human GLP-1 receptor | P43220 | HEK293 GLP-1R CRE-luciferase, luminescence, 24 h; GLP-1R form is constitutively active | Potency, µM (doses to about 38.3 µM), for inactives: at the top dose activity change, negative = inhibition, hits mostly inhibitors | 1.6% of 410,000 active | AID 624417; note: potency is the fitted concentration of half-maximal effect; % is set by controls: 0 for no effect and ±100 for the full control effect; nearly all actives have a fitted effect of over 55% in size
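Seeding at 200 cells/uL, 12 h culture, 24 hr compound treatment, then luciferase reagent and a luminescence read; cells are HEK293 stably expressing a constitutively active GLP-1R plus cAMP-responsive luciferase.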
KCNH2 3.1 inh = KCNH2 3.1 (human) potassium channel inhibition. activity change, % (tested at about 1.8 µM). 0.95% of 340,000 active. AID 720553. U2OS KCNH2 3.1, thallium flux FluxOr; active compounds read low;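 active = maximum activity change below -70%; inconclusive = maximum activity change from -70% to -50%; inactive = maximum activity change above -50%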;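 note: thallium influx rate constant from kinetic fluorescence after stimulation buffer; % is set by controls: 0 for no effect and ±100 for the full control effect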
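Channel expression came from 3.1 mutant virus (1.77 x 10^8 /mL) applied to suspended U2OS cells for 4 h. Flux was tracked with FluxOr dye plus Red40 quencher, and kinetic rate constants normalized to controls.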
KCNH2 WT inh = blocks the wildtype human KCNH2 potassium channel. U2OS, BacMam KCNH2, thallium flux FluxOr; active compounds read low. activity change, % at 1.84 µM. 0.37% of 340,000 active. AID 720551;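 active = maximum activity change below -70%; inconclusive = maximum activity change between -70% and -50%; inactive = maximum activity change above -50%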; note: % is set by controls: 0 for no effect and ±100 for the full control effect
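U2OS cells transduced with wild-type KCNH2 virus are loaded with FluxOr dye for 45 min, and thallium flux is measured in kinetic reads before and after stimulation buffer. Rate constants are normalized to DMSO controls.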
An asterisk follows results filed as active; u = inconclusive; x = no result shown; [ ] = remark or other dose. An excerpt weighted towards active compounds, which were near 2.8% of everything screened. Unless noted, calls come from the whole dose curve; as a rule, active = well fitted curve in the direction sought with a large enough effect; inconclusive = small, poorly fitted or top-dose-only effect, or another doubt; inactive = no such curve, though single readings can be large; an effect the other way counts as inactive or inconclusive.

SMILES	GLP1R ag	GLS inhibitor	GLP1R cytotox	GLP1R inv ag	KCNH2 3.1 inh	KCNH2 WT inh
CN(CCc1ccccc1)C1CCCN(S(=O)(=O)c2cccc(F)c2)C1 (centres undefined)	1%	14%	8%	u	-39	19
O=C(Oc1cccc2cccnc12)c1ccco1	-1%	8%	u	10µM*	-7	1
CC(CSC(=O)c1ccccc1)C(=O)N1C[C@@H](Sc2ccccc2)C[C@H]1C(=O)O (some centres undefined)	8%	15%	x	x	x	x
Cc1[nH]n2c(=O)cc(C(C)(C)C)nc2c1-c1ccccc1	-12%	4%	u	3.5µM*	4	4
COc1ccc(C2CC(c3ccc(Br)cc3)=NN2C(=O)CN2CCCC2)cc1 (centres undefined)	9%	-17%	u	u	-83*	27
CCOC(=O)c1cc(-c2ccc(F)cc2)n(CCC(=O)NC2CCN(Cc3ccccc3)CC2)c1C	14%	9%	u	7.9µM*	-20	10
O=C(COC(=O)C1=NN(c2ccccc2)C(=O)CC1)NCc1ccccc1Cl	-8%	-6%	22%	14%	14	-4
CC(C)(C)NC(=O)C(=O)NC(=O)c1c(F)cccc1Cl	4%	-11%	8%	-5%	6	-4
NCCCCCc1cn(CC(=O)NCCCCCCCCCCC(=O)N2CCNCC2)nn1	-1%	-3%	15%	5%	x	x
O=C(c1ccc(CS(=O)(=O)c2c(Cl)cccc2Cl)o1)N1CCN(c2ccccc2)CC1	x	20%	-1%	0%	x	x
C[n+]1cc2c3c(ccc2c2ccc4cc5c(cc4c21)OCO5)OCO3	-12%	3.2µM*	x	x	x	x
Cc1cc(N/N=C/c2ccc(O)cc2)nc(NS(=O)(=O)c2ccccc2)n1	0%	13µM*	-3%	3%	-11	-5
Nc1ccc(O)cc1	-5%	13µM*	x	x	x	x
COc1ccc(C(=O)Nc2ccc(NC(=O)c3cccs3)cc2)cc1[N+](=O)[O-]	13%	17%	2%	u	-1	3
CCCCc1oc2ccc(NS(C)(=O)=O)cc2c1C(=O)c1ccc(OCCCN(CCCC)CCCC)cc1	-1%	-3%	x	x	x	x
COc1ccc(/C(C)=N/NC(=S)Nc2cc(C)ccc2C)cc1	-4%	13%	3.5µM*	u	2	-27
Cc1cccc(Cn2c(COc3ccc(Cl)cc3)nc3ccccc32)c1	x	-1%	39%	-4%	x	x
Cc1nn(Cc2c(F)c(F)c(F)c(F)c2F)c(C)c1NC(=O)c1ccc(COc2ccc(Cl)cc2Cl)o1	1%	-1%	-15%	5µM*	1	35
COc1ccc(C(=O)C2CCN(CC(=O)NCc3ccccc3)CC2)cc1	8%	-2%	9%	-21%	-1	7
CCOC(=O)c1c(NC(=O)CC2Nc3ccccc3NC2=O)sc(C)c1C (centres undefined)	3%	13µM*	12%[1.53 µM]	4%	5	-6
C[C@H]1C=C(C(=O)NCc2nc3ccccc3[nH]2)O[C@@H](OCCCCO)C1	2%	2%	11%	0%	0	23
COc1ccc(C(=O)c2ccc(Cl)cc2)c2ccccc12	0%	-1%	-10%	10µM*	-9	-4
CCc1ccc(S(=O)(=O)c2nnn3c2nc(NCCC(C)C)c2cc(Cl)ccc23)cc1	x	3%	21%	7%	x	x
COc1ccc(C(C)=O)cc1CSc1nnc(Nc2ccccc2C)s1	-3%	5%	-30%	u	-117*	17
CCN1CCN(c2ccc(S(=O)(=O)N3CCCCC3)cc2NC(=O)c2ccc(F)cc2)CC1	6%	-2%	-11%	4%	-11	4
C#CCC(Cc1cnc2nc(N)nc(N)c2n1)c1ccc(C(=O)N[C@@H](CCC(=O)O)C(=O)O)cc1 (some centres undefined)	6%	-2%	x	x	x	x
Cc1ccc(Cl)cc1N1CCN(CCCNC(=O)C2COc3ccccc3C2)CC1 (centres undefined)	x	5%	10%	7%	x	x

From PubChem
